Screens (PubChem)
FBW7 act: FBW7 E3 ligase activators, primary screen, biochemical, AlphaScreen, human | F-box/WD repeat-containing protein 7 (Homo sapiens), Q969H0 | AlphaScreen FBW7–phospho-cyclin E peptide binding, activator screen | normalized activity (activation), % at 26.1 µM | 0.13% of 650,000 active | AID 1259310, 2017; in the data active means normalized activity above about 1.9%;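 further: purified mutant Fbw7 with reduced substrate affinity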
TEAD-YAP block: TEAD-YAP interaction inhibition, primary screen, TEAD-YAP interaction inhibitor project, luminescence, HEK-TIYL cells. TEAD-Gal4/YAP UAS-luciferase luminescence. inhibition, % at 9.12 µM. 1.4% of 640,000 active; in the data active means inhibition above about 32%;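 further: 0% = median of test compound wells and 100% = reference inhibitor wells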
GPR151 activ: activators of human GPR151, primary screen, cell-based, PathHunter beta-arrestin, luminescence; activation, % at 11.2 µM; 1% of 650,000 active; PathHunter beta-arrestin GPR151 cells; G-protein coupled receptor 151 (Homo sapiens), Q8TDV0; in the data active means activation above about 4.9%;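 further: 0% = median of compound wells and 100% = cells with positive control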
MITF inh: MITF inhibitors, primary screen, biochemical, AlphaScreen, human. Microphthalmia-associated transcription factor (Homo sapiens), O75030. inhibition, % at 2.6 µM. AlphaScreen MITF homodimerization, bead proximity signal. 0.91% of 650,000 active; in the data active means inhibition above about 50%;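 further: 0% = vehicle wells with protein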
GPR151 conf act: GPR151 activators, triplicate retest, confirmation, cell-based, PathHunter beta-arrestin, luminescence | shares compounds with GPR151 activ | GPR151 PathHunter beta-arrestin cells, 90 min; % of EA-reagent control over plate median | activation, % at 11.2 µM | 6,700 tested, under 10 active | AID 1508609, 2020;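 active means mean percent activation across replicates above the confirmation screen cutoff of 4.91%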
GPR119 counter: GPR119 activators in beta-arrestin cells, counter-screen for GPR151 activator project, cell-based, PathHunter beta-arrestin, luminescence, triplicate. shares compounds with GPR151 activ. AID 1508611, 2020. activation, % at 11.2 µM. 90 min; 0 = compound-well median, 100 = enzyme-acceptor control. 0.3% of 6,700 active;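 active means mean percent activation in the counterscreen above 29.09%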;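 further: counterscreen on off-target GPR119 to flag nonselective hits from the GPR151 activator screen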
Target sequence (Q8TDV5 whole entry, looked up): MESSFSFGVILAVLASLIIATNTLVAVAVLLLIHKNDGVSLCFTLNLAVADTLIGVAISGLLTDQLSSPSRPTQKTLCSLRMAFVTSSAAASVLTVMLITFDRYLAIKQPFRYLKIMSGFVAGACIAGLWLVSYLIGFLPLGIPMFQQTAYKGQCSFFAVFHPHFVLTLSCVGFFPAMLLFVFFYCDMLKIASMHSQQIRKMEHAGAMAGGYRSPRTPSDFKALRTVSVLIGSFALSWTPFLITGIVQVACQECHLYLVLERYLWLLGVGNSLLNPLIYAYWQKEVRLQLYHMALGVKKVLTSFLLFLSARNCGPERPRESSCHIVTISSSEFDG
An asterisk follows results filed as active; x = no result given. Shown are actives, neighbours in structure and some others; about 3.4% of the full set was active somewhere.

SMILES	FBW7 act	TEAD-YAP block	GPR151 activ	MITF inh	GPR151 conf act	GPR119 counter
COc1ccc(S(=O)(=O)Nc2ccc(-c3cn4ccsc4n3)cc2)cc1C	0	7	13*	6	1	9
Cn1c(NCc2ccncc2)nc2ccccc21	0	-4	0	-22	x	x
O=C(Nc1cccc(C(F)(F)F)c1)c1cc2nc(-c3ccc(Br)cc3)cc(C(F)(F)F)n2n1	0	-9	1	-1	x	x
Clc1ccc(Cn2ncc3c(NCCN4CCOCC4)ncnc32)cc1	0	-4	6.7*	11	0	2
O=C1Nc2cc(C(=O)N3CCN(c4cccc(C(F)(F)F)c4)CC3)ccc2Sc2ccccc21	0	-3	5.1*	1	0	11
COC(=O)c1ccc(NC(=O)CSc2nnc3[nH]c(=O)ccn23)cc1	0	14	6.3*	2	-1	-1
COc1ccc(C=O)cc1Cn1cnc([N+](=O)[O-])n1	0	8	5.5*	0	-1	-3
CC(=O)N1CCOc2cc(S(=O)(=O)N3CCCc4ccccc43)ccc21	0	7	1	4	x	x
Cc1ccc2c(CSc3n[nH]c(N)n3)cc(=O)oc2c1C	0	-22	11*	-2	0	9
O=C1CSC(c2ccc([N+](=O)[O-])cc2)N1CCO (centres undefined)	0	-4	0	3	x	x
CCCOc1ccc(/C=N/NC(=O)C(=O)Nc2cccc(OC)c2)cc1OCC	0	-25	-1	15	x	x
CCNc1nc(OC(C(F)(F)F)C(F)(F)F)nc(N2CCCCC2)n1	0	3	6.0*	-9	2	13
COc1cccc(-c2cc(C(=O)NCCCn3ccnc3)c3ccccc3n2)c1	0	8	7.2*	3	2	13
CSc1ccccc1C(=O)Nc1nc2cc(C)cc(C)c2s1	0	-10	0	-16	x	x
Cc1ncc(CO)c(/C=N/NC(=O)CCCc2c[nH]c3ccccc23)c1O	-1	-1	1	-8	x	x
COc1ccc(CC(=O)N2N=C(c3cccnc3)CC2(O)C(F)(F)F)cc1 (centres undefined)	1	25	4.9*	2	1	10
COc1ccc(C(=O)ON2C(=O)c3cccc4cccc(c34)C2=O)cc1	0	-13	-1	6	x	x
O=C(NC1CCN(Cc2ccccc2)CC1)c1csc(NCc2cccnc2)n1	0	10	5.0*	4	1	-6
CCCN(CCC)CCCNC(=O)c1nn(-c2ccc(OCC)cc2)c(=O)c2ccccc12	0	-4	8.8*	3	1	8
CC(C)(C)C(NC(=O)CC12CC3CC(CC(C3)C1)C2)C(=O)O (centres undefined)	0	3	1	1	x	x
Nc1cccc(-c2cc(Nc3ccc(Oc4ccccc4)cc3)nc(N)n2)c1	0	52*	4.9*	7	1	-7
CC(=O)c1ccc2c(c1)nc(C)n2-c1ccccc1	0	-24	0	20	x	x
Cc1c(-c2ccc(F)cc2)[n+](=O)c2c(n1[O-])CCCC2	0	11	0	5	x	x
COc1ccccc1N=Cc1c(O)n(-c2ccccc2C)c(=O)[nH]c1=O	0	-3	6.0*	22	1	9
Cn1c(=O)c(=O)n(C)c2cc(S(=O)(=O)N3CCN(C(=O)c4ccco4)CC3)ccc21	0	1	15*	6	1	-2
SMILES	FBW7 act	TEAD-YAP block	GPR151 activ	MITF inh	GPR151 conf act	GPR119 counter
CCOC(=O)/C(C#N)=C(\C)c1ccccc1	0	-5	7.0*	7	2	8
O=C(Nc1nc(-c2ccc(S(=O)(=O)N3CCCCCC3)cc2)cs1)c1cccs1	0	-1	0	5	x	x
COc1cc(Nc2nc(Nc3ccc4c(c3)OCO4)c3ncn(Cc4ccc(C(F)(F)F)cc4)c3n2)cc(OC)c1OC	0	-5	5.5*	0	0	-1
O=C(CCc1nnc(-c2ccc3c(c2)OCO3)o1)NCc1ccc(C(F)(F)F)cc1	0	1	2	-4	x	x
Cc1ccc(-n2nnnc2-c2nc3ccccc3s2)cc1	0	2	-2	15	x	x
COc1ccc(C2CC(c3ccc(Cl)cc3)Nc3ncnn32)c(OC)c1OC (centres undefined)	0	5	2	7	x	x
CCCCCOC(=O)C1=C(C)NC2=C(C(=O)CCC2)C1c1ccc(CC)cc1 (centres undefined)	1	7	-1	11	x	x
C/C(=N\NC(=O)OC(C)(C)C)c1ccc2ccccc2c1	0	-63	2	-1	x	x
COc1cc(Cl)c(C)cc1NC(=S)N(Cc1ccc(C(=O)O)cc1)Cc1ccc(OC)c(OC)c1	0	6	-1	-2	x	x
CCN(CC)C(=O)CN(c1cccc(OC)c1)S(C)(=O)=O	0	2	12*	-1	1	-6
COc1ccccc1NC(=O)N1CCC(C(=O)c2ccc(F)cc2)CC1	0	1	5.7*	-5	2	6
Cc1cc(C)cc(C(=O)Nc2ccc([N+](=O)[O-])cc2C)c1	0	2	8.9*	-6	0	-3
O=C(NC1CCN(Cc2ccccc2)CC1)c1csc(-c2ccccc2)n1	0	10	-2	7	x	x
COc1ccccc1C(=O)OCC(=O)c1ccc([N+](=O)[O-])cc1	0	-7	-1	6	x	x
CN(C)CCNC(=O)c1ccc(Sc2ccccc2Cl)c([N+](=O)[O-])c1	0	-12	0	-8	x	x
CCOC(=O)C1=C(C)Nc2nc(SC)nn2C1c1ccc(C)cc1 (centres undefined)	0	8	0	14	x	x
Cc1c[n+]2ccsc2n1CCCS(=O)(=O)O	0	8	0	5	x	x
Cc1sc(NC(=O)CCS(=O)(=O)c2ccc(Cl)cc2)c(C#N)c1C	0	2	5.2*	11	0	1
O=C(Nc1cccc(Oc2ccc(C(=O)O)c(C(=O)O)c2)c1)c1ccc(-c2ccccc2)cc1	0	18	6.9*	2	0	3
Cc1ccc(S(=O)(=O)c2cc(O)ccc2O)cc1	0	-3	1	9	x	x
COc1ccc2c(c1)c(C(=O)O)c(C)n2CCc1ccc(OC)c(OC)c1	0	-11	5.6*	7	1	2
CCOc1ccc(N=Cc2c(O)n(CC)c(=S)[nH]c2=O)cc1	0	0	6.0*	-4	0	-2
CC(=O)Nc1ccc(S(=O)(=O)N(C)CCOCc2ccccc2)cc1	1	8	5.4*	25	0	-6
Cn1c(=O)c2ccccc2n(C)c1=S	1	1	5.6*	5	-1	-4
